KCNQ2 enhance – KCNQ2 (rat) channel potentiation; O88943; CHO-K1 KCNQ2, FluxOR thallium flux fluorescence; active compounds read high; B-score at 10 µM; 0.54% of 310,000 active;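 active = fluorescence ratio B-score at least 3 SD of library B-scores, with initial fluorescence B-score within 3 of them, cut at about 5.3 in these data; same plate scores as AID 2156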;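 also: B-score of peak minus minimum over baseline fluorescence ratio after K+ and Tl+ stimulus; positive B-score means potentiation of KCNQ2 with more thallium influx and brighter signal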
KCNQ2 block – blocks the rat KCNQ2 potassium channel. O88943. CHO-K1 KCNQ2, FluxOR thallium flux, 20 min; active compounds read low. B-score at 10 µM. 1.1% of 310,000 active. AID 2156;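 active = fluorescence ratio B-score at most minus 3 library SDs, with starting brightness B-score within 2 library SDs, cut at about -5.5 in these data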
Kir21 conf inh – confirmation of mouse Kir2.1 potassium channel inhibitors | shares compounds with KCNQ2 enhance | Kir2.1-expressing cells, FluxOR thallium flux fluorescence; active compounds read low | Tl flux remaining, % of negative control (active compounds read low), % at 10 µM | 41% of 2,300 active;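 active = Primary-screen hit whose thallium flux fell at least 3 control SD below untreated wells in both duplicates, with normal baseline fluorescence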
HEK293 ctr – alters thallium flux in parental HEK293 cells, Kir2.1 counter-screen; shares compounds with KCNQ2 enhance; FluxOR thallium flux fluorescence; 0% = unstimulated blank wells; 19% of 2,300 active; FluxOR signal as % of negative control (100 = no effect), % at 10 µM; AID 2105;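 active = dye signal at least 3 control SD above or below untreated wells in both duplicates, raw fluorescence within 3, either direction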;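 also: percent is based on the flux ratio of peak minus minimum fluorescence over baseline F0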
CHO-K1 Tl ctr – parental CHO-K1 activity in KCNQ2 potentiator counter-screen; shares compounds with KCNQ2 enhance; parental CHO-K1 cells, FluxOR thallium flux fluorescence; zero = vehicle mean+3SD, 100% = vehicle-minus-blank window; activity increase over 3SD of controls, % at 10 µM; 43% of 1,200 active;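 active = signal rise of at least 3 SD above the untreated control mean, in both duplicate wells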;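 also: counter screen of KCNQ2 potentiator hits so any rise reflects channel-independent effects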
KCNQ1 sel pot – tests whether KCNQ2 potentiators also act on human KCNQ1; shares compounds with KCNQ2 enhance; CHO KCNQ1 stable, FluxOR thallium flux fluorescence; beyond 3SD, as % of vehicle-control signal; activation over 3SD threshold, % at 10 µM; 28% of 1,200 active;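 active = fluorescence ratio rise of at least 3 SD of vehicle wells above their mean, in both replicate wells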
KCNQ2 pot confirm – rat KCNQ2 channel potentiator confirmation; CHO-KCNQ2 cells, FluxOR thallium flux fluorescence; shares compounds with KCNQ2 enhance; 68% of 1,200 active; potentiation, less the hit threshold, % at 10 µM; AID 2287;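 active = fluorescence ratio rising 3 SD or more over the vehicle control mean in both replicates, plus primary screen hit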;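 also: peak minus minimum thallium fluorescence divided by baseline after K/Tl stimulus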
Kir21 spec – mouse Kir2.1 off-target activity of KCNQ2 potentiators; shares compounds with KCNQ2 enhance; HEK293 Kir2.1, FluxOR thallium flux fluorescence; activity over 3SD threshold, % at 10 µM; 2% of 1,200 active;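 active = fluorescence ratio rise of at least 3 SD above the vehicle-control mean, seen in both replicates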
KCNQ2 W236L MoA – KCNQ2 potentiators acting on retigabine-insensitive rat KCNQ2 W236L mutant; AID 2558; CHO KCNQ2-W236L, automated patch clamp current; current increase over 3SD of negative controls (%), active compounds read high, % at 25 µM; shares compounds with KCNQ2 enhance; 10% of 940 active;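 active = current increase at least 3 SD of the untreated controls above them in both duplicate recordings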
Target sequence (O88943 whole entry W236L, looked up): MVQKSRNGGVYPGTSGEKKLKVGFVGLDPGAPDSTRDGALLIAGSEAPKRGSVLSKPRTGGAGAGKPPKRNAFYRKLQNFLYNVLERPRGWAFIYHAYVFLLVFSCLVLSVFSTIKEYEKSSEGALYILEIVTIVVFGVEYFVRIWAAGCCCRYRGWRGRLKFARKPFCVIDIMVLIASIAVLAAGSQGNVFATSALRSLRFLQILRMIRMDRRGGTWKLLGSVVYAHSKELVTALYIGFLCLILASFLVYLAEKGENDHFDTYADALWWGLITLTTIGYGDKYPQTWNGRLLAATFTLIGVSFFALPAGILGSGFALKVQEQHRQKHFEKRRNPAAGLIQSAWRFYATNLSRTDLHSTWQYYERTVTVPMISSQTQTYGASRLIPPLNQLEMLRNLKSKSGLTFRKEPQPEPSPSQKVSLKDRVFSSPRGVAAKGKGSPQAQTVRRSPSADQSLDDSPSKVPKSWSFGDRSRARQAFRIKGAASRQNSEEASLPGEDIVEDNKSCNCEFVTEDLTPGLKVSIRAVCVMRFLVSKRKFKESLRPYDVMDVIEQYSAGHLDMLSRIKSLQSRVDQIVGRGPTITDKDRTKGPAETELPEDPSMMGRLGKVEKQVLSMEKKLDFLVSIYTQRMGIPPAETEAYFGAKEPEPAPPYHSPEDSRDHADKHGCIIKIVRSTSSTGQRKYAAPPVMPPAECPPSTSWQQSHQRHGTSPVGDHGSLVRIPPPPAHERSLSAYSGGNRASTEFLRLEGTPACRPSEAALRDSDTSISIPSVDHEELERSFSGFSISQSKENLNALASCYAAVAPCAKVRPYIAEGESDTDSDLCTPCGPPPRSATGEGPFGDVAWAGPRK
A number is an active result; . = inactive; / = no result shown. The list is not random: actives were taken first. Their share in the collection is about 1.6%.

SMILES | KCNQ2 enhance | KCNQ2 block | Kir21 conf inh | HEK293 ctr | others
O=C1CSC(c2ccccc2F)N1c1cc(Cl)ccc1O (configuration not stated) | . | . | . | .
COc1ccc(CC(=O)Nc2sccc2C#N)cc1S(=O)(=O)N1CCOCC1 | . | . | / | /
Cc1ccc(CNc2ncc(-c3ccc4c(c3)OCO4)n2C)cc1 | . | -6.01 | 22.5% | .
CCOc1cc(C)c(Cl)cc1S(=O)(=O)NCc1ccco1 | / | . | 56% | .
N=C1S/C(=C\c2ccc(-c3cccc(Cl)c3)o2)C(=O)N1c1nccs1 | 6.54 | . | . | . | CHO-K1 Tl ctr=.;KCNQ1 sel pot=.;KCNQ2 pot confirm=6.8;Kir21 spec=.;KCNQ2 W236L MoA=.
Cc1ccccc1Cn1nc(C)c(NC(=O)c2ccccc2)c1C | . | . | . | .
CN(C1CCCCC1)S(=O)(=O)c1ccc(S(=O)(=O)N(CC(=O)Nc2ccccc2)C2CC2)cc1 | / | . | / | /
COc1ccc(OC)c(NC(=O)Cn2nc(C)c3ccccc3c2=O)c1 | / | . | / | /
COc1ccccc1CNC(=O)c1sccc1-c1ccccc1 | / | . | 74% | .
Cc1ccc(C(CC(=O)c2ccc(Cl)cc2)C(=O)O)cc1 (configuration not stated) | / | . | / | /
O=C(/C=C/c1ccccc1)c1cc(Br)ccc(=O)c1O | . | . | / | /
Cc1ccc(SCc2c(-c3ccccc3)nn(C)c2Cl)cc1 | / | . | / | /
Cc1nc(N/C(N)=N/S(=O)(=O)c2ccc([N+](=O)[O-])cc2)nc2ccccc12 | . | . | / | /
COc1cccc(NC(=S)N2c3ccccc3CC2C)c1 (configuration not stated) | . | . | / | /
Cc1cccc(NC(=O)C2Cc3ccccc3CN2C(=O)OCc2ccccc2)c1C (configuration not stated) | / | . | / | /
Cc1ccc(SCC(=O)OCC(=O)N(C)CC(=O)Nc2ccc(F)cc2)cc1C | 7.03 | . | . | . | CHO-K1 Tl ctr=10.4;KCNQ1 sel pot=1.0;KCNQ2 pot confirm=.;Kir21 spec=.;KCNQ2 W236L MoA=.
COCCCN(C(=O)Cc1csc(-c2cccc(Cl)c2)n1)c1c(N)n(Cc2ccccc2)c(=O)[nH]c1=O | . | . | / | /
COCCOC(=O)/C(=C/c1ccc(OC(=O)c2ccccc2)cc1)C(C)=O | . | . | / | /
Oc1c(Cl)cc(Cl)cc1/C=N/c1nccs1 | 9.07 | . | . | . | CHO-K1 Tl ctr=.;KCNQ1 sel pot=126.5;KCNQ2 pot confirm=34.0;Kir21 spec=.;KCNQ2 W236L MoA=13.9%
COCCn1c(=S)[nH]c2sc3c(c2c1=O)CCCC3 | 10.4 | . | . | 326.5% | CHO-K1 Tl ctr=.;KCNQ1 sel pot=34.9;KCNQ2 pot confirm=33.5;Kir21 spec=.;KCNQ2 W236L MoA=.
O=C(COc1ccc(C(=O)O)cc1)Nc1cccc(C(F)(F)F)c1 | . | . | / | /
CN(CC(=O)Nc1ccc(F)cc1)C(=O)COC(=O)C1CCN(c2ccc(C(F)(F)F)cn2)CC1 | 13 | . | . | . | CHO-K1 Tl ctr=79;KCNQ1 sel pot=.;KCNQ2 pot confirm=18;Kir21 spec=.;KCNQ2 W236L MoA=.
O=C(O)c1cnc(-c2ccccc2)nc1Oc1ccccc1 | / | . | / | /
CCOC(=O)C1=C(COC(=O)CCNS(=O)(=O)c2ccc(NC(C)=O)cc2)NC(=O)NC1C (configuration not stated) | / | . | / | /
O=C(N/N=C/c1ccncc1)c1cccc(S(=O)(=O)Nc2ccc(Cl)cc2)c1 | . | . | / | /
SMILES | KCNQ2 enhance | KCNQ2 block | Kir21 conf inh | HEK293 ctr | others
CCOC(=O)c1c(NC(=O)c2ccco2)sc2c1CCCCC2 | . | . | / | /
O=C(NCCc1c[nH]c2ccccc12)C(=O)Nc1cc2c3c(c1)CC(=O)N3CCC2 | . | . | / | /
COc1cc(OC)c(C(=O)N2CCN(c3ccccn3)CC2)cc1OC | / | . | / | /
Oc1ccc(Nc2nc(N3CCCC3)c3ccccc3n2)cc1 | / | . | 47.5% | .
O=C(Nc1ccccc1C(=O)NCCc1ccc(O)cc1)c1ccco1 | . | . | / | /
CC(C)CN(C(=O)c1ccc(=O)n(C)n1)c1nc2ccccc2s1 | . | . | / | /
COc1ccc(/C=C/C(=O)NC(=S)NCC2CCCO2)cc1 (configuration not stated) | . | . | / | /
C/C(=N\NC(=S)NCCc1ccccc1)c1ccc(Cl)cc1Cl | 6.24 | . | . | . | CHO-K1 Tl ctr=11.5;KCNQ1 sel pot=.;KCNQ2 pot confirm=.;Kir21 spec=.
CC(C)(C)c1nc(SCC(=O)c2ccccc2)c2ccccc2n1 | 18.9 | . | . | . | CHO-K1 Tl ctr=.;KCNQ1 sel pot=52.3;KCNQ2 pot confirm=26.5;Kir21 spec=.;KCNQ2 W236L MoA=.
CC(=O)Nc1ccc(S(=O)(=O)NNc2ccc([N+](=O)[O-])cc2)cc1 | / | . | / | /
COC(=O)c1ccc(CN(C)S(=O)(=O)c2cccs2)cc1 | / | . | / | /
COC(=O)c1c(NS(C)(=O)=O)sc2c1CCCC2 | . | . | / | /
S=C(NCc1ccccc1)NNc1nc2ccccc2[nH]1 | / | . | / | /
CCCNC(=O)c1nnsc1S(=O)c1ccc(Cl)cc1 (configuration not stated) | . | -6.8 | 74% | .
CSc1sc(C(=O)N2CCCCC2)c(-c2cccs2)c1C#N | / | . | / | /
COc1ccc(CC(NC(C)=O)C(=O)NC2CCN(S(=O)(=O)c3ccc(NC(C)=O)cc3)CC2)c(OC)c1 (configuration not stated) | / | . | / | /
Cc1ccc(-c2nc(-c3ccncc3)no2)cc1 | . | . | / | /
Cc1ccccc1OCC(=O)Nc1ccccc1N1CCOCC1 | . | -6.5 | 50.0% | .
COC(=O)CC1C(=O)NCCN1C(=O)CSc1nc2ccccc2s1 (configuration not stated) | / | . | / | /
Cc1ccc(-c2csc(NC(=S)NC(=O)c3cccs3)n2)cc1 | . | . | / | /
CCN(Cc1ccc(C#CCCO)cc1)CC1CCCN(CCc2cccc(F)c2)C1 (configuration not stated) | / | . | 53% | .
Cc1ccc2c(c1)C1CN(C)CCC1N2C(=O)COc1ccc(N(C)C(=O)C(C)(C)C)cc1 (configuration not stated) | / | . | / | /
Cc1ncsc1C(=O)N1CCCC(CNS(=O)(=O)c2cccs2)C1 (configuration not stated) | . | . | / | /
Cc1cc(C)c2ccc(N)nc2c1O | 12 | . | . | . | CHO-K1 Tl ctr=.;KCNQ1 sel pot=.;KCNQ2 pot confirm=12;Kir21 spec=.;KCNQ2 W236L MoA=.
Cc1ccc(/C=C/C(=O)c2ccccc(=O)c2O)cc1C | 6.1 | . | . | . | CHO-K1 Tl ctr=.;KCNQ1 sel pot=.;KCNQ2 pot confirm=0.8;Kir21 spec=.;KCNQ2 W236L MoA=.
SMILES | KCNQ2 enhance | KCNQ2 block | Kir21 conf inh | HEK293 ctr | others
COc1ccc(S(=O)(=O)NNc2nc(C)cc(C)n2)cc1Br | . | . | / | /
O=C(O)CC1(CC(=O)Nc2ccc3ccccc3c2)CCCCC1 | / | . | / | /
CC(=O)Nc1ccccc1OCC(=O)NC(C)c1ccccc1 (configuration not stated) | . | . | / | /
Cc1ccc(S(=O)(=O)N(C)c2nc3ccccc3[nH]c2=S)cc1 | 5.57 | . | . | 154.0% | CHO-K1 Tl ctr=.;KCNQ1 sel pot=.;KCNQ2 pot confirm=.;Kir21 spec=.
Cc1ccc(NC(=O)Cc2ccccc2)c(C)c1 | 6.4 | . | / | / | CHO-K1 Tl ctr=3.4;KCNQ1 sel pot=.;KCNQ2 pot confirm=7.4;Kir21 spec=.;KCNQ2 W236L MoA=.
CCOC(=O)c1c(C)nc2c(c1-c1cc(OC)ccc1OC)C(=O)c1ccccc1-2 | . | . | / | /
